Holding throughout (assay): NCI-60 one-dose screen, 48 h (100 = growth as untreated, 0 = no growth, -100 = all killed)
Experiment [1] has as its system DU-145 prostate. To be noted: 10 µM unless noted.
The subject of experiment [2] is K-562 leukemia. To be noted: 10 µM unless noted.
The subject of experiment [3] is MDA-MB-231 breast. The conditions noted are these: 10 µM unless noted.
For experiment [4], the system named is RXF 393 renal. To be noted: 10 µM unless noted.
The test system of experiment [5] is SF-268 CNS. The conditions noted are these: 10 µM unless noted.
Experiment [6] relates to SF-539 CNS. To be noted: 10 µM unless noted.
Experiment [7] has as its system UACC-257 melanoma. The conditions noted are these: 10 µM unless noted.
Experiment [8] has as its system M14 melanoma. To be noted: 10 µM unless noted.
The test system of experiment [9] is HCT-15 colon. To be noted: 10 µM unless noted.
In experiment [10] the test system is HT29 colon. To be noted: 10 µM unless noted.
The subject of experiment [11] is SNB-75 CNS. To be noted: 10 µM unless noted.
Experiment [12] concerns SNB-19 CNS. To be noted: 10 µM unless noted.
The test system of experiment [13] is U251 CNS. To be noted: 10 µM unless noted.
For experiment [14], the system named is PC-3 prostate. The conditions noted are these: 10 µM unless noted.
Experiment [15] deals with UACC-62 melanoma. To be noted: 10 µM unless noted.
For experiment [16], the system named is LOX IMVI melanoma. The conditions noted are these: 10 µM.
The test system of experiment [17] is SK-MEL-28 melanoma. The conditions noted are these: 10 µM unless noted.
Experiment [18] relates to MALME-3M melanoma. The conditions noted are these: 10 µM unless noted.
Experiment [19] relates to SF-295 CNS. To be noted: 10 µM unless noted.
Experiment [20] deals with SK-MEL-5 melanoma. To be noted: 10 µM unless noted.

The source of these data is PubChem BioAssay (NCI).

SMILES strings stand for the structures. The panel holds about 83,000 compounds, 20% with a hit somewhere; the sample as a whole holds those more often.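 The endpoint reported here, percent growth, reads 100 for growth as untreated, 0 for no net growth and -100 for all cells dead.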 A number with no mark means an inactive call. Calls of active or inactive are those of the source. Rule for the calls: active = growth percent below 10; inactive = the rest.

For the compound `CCCCCCCCCCCCCCCCSC(=NCC)NCC`, the growth in experiment [1] is 36%; in experiment [2], -59.8% (active); in experiment [3], -18.4% (active); in [4] it was 6.55% (active); in experiment [5] it was 39.5%; in [6], 32.8%. In addition, the growth in experiment [7] is -12.4% (active); in [8] it was -49.8% (active); in experiment [9] it was -36% (active); in experiment [10], -61.4% (active); in experiment [11] it was 53.3%; in experiment [12], 55.3%. In addition, the growth in experiment [13] was 4.98% (active); in experiment [14], -42% (active); in experiment [15], -8.15% (active); in experiment [16], -91.1% (active); in experiment [17], 43%.

`CC1(C)N=c2cc3c(cc2N1c1ccc(Cl)cc1)=Nc1ccccc1N3c1ccc(Cl)cc1`: the growth in [2] is -18.7% (active); in experiment [18], 79.4%; in experiment [3], 83.3%; in experiment [5] it was 49.6%; in [19] it was 31.7%; in experiment [6] it was 79.7%. The growth in experiment [7] is 40.5%; in experiment [8], 19.3%; in experiment [9], 33.2%; in experiment [10], 60.4%; in experiment [11], 1.77% (active); in experiment [12] it was 66.5%. Besides, the growth in experiment [13] was 39.3%; in experiment [14], 7.55% (active); in experiment [20], 37.8%; in [15], 69.1%; in experiment [16], 40.5%; in [17] it was 86.6%.

In the case of `CCOc1cc(F)c([N+](=O)[O-])cc1[N+](=O)[O-]`, the growth in [2] is 0.671% (active); in experiment [18] it was -19.2% (active); in experiment [3], 37.9%; in experiment [4] it was 12.4%; in experiment [5] it was 77.6%; in [19] it was 96.9%. The growth in experiment [7] is 56.5%; in experiment [8], 30.5%; in experiment [10] it was 2.66% (active); in experiment [11] it was 64.5%; in experiment [12], 92.2%; in experiment [13] it was 29.6%. In addition, the growth is 66.4% in [14], 76.7% in experiment [20], 78.2% in experiment [15] and -44% (active) in experiment [16].

In the case of `CC(/C=N/NC(N)=S)Cc1ccc(C(C)C)cc1` (centres undefined), the growth is 129% in experiment [1]; 82.9% in [18]; 85.4% in [3]; 69.2% in [4]; 129% in [5]; 73.2% in experiment [19]. The growth was 59% in [6]; 69.9% in experiment [7]; 80.2% in [9]; 47.1% in experiment [10]; 71.4% in [11]; 69.3% in experiment [12]. In addition, the growth in experiment [13] is 88.7%; in experiment [14], 73.5%; in experiment [15] it was 54.5%; in experiment [16], 79.5%.

As for `Nc1ccc(Oc2ccccc2)c(Cl)c1`, the growth is 104% in [1]; 115% in [2]; 111% in experiment [3]; 100% in [4]; 93% in [5]; 92.1% in experiment [19]. Also, the growth in experiment [6] is 91.7%; in experiment [7] it was 94.7%; in [9] it was 92.6%; in experiment [10], 104%; in [12], 102%; in experiment [13], 84.1%. Also, the growth in experiment [14] is 100%; in experiment [20] it was 95.6%; in experiment [15], 107%; in experiment [16] it was 103%; in experiment [17], 106%.
